# Reference: PubChem BioAssay AID485298 (National Center for Advancing Translational Sciences (NCATS), 2010)
# The whole screen tested about 320,000 compounds, of which about 740 (0.23%) were called active. Not shown: some 2% with an inconclusive outcome. The sample as a whole holds a higher share of actives than the screen did. A number with no mark means an inactive call. Calls follow the shape of the dose curve; as a rule, active = well fitted activation curve with a large enough effect; inconclusive = small, poorly fitted or top-dose-only effect; inactive = no such curve, though single readings can be large or run the other way.
# Assay: qHTS Assay for Small Molecule Inhibitors of Mitochondrial Division or Activators of Mitochondrial Fusion; also: nearly all actives have a fitted effect of over 45% in size; as to growth rescue (activation): % of control where 0% means no effect
# Details: S. cerevisiae fusion-defective mutant growth rescue, CellTiterGlo 48 h; series mostly up to 46.1 µM; growth rescue (activation): at the top concentration
# Source text: NIH Chemical Genomics Center [NCGC] NIH Molecular Libraries Probe Production centers Network [MLPCN] MLPCN Grant: MH081279-01 Assay Submitter (PI): Jodi M. Nunnari NCGC Assay Overview: The budding yeast S. cerevisiae is a powerful system to study mitochondrial fusion. Unlike other organisms, yeast cells without functional mitochondrial DNA (mtDNA) can be propagated and studied as long as they maintain a mitochondrial compartment and are provided with a fermentable carbon source. When mitochondrial fusion is blocked in yeast, mitochondrial tubules rapidly fragment and division continues unopposed. Under conditions where fusion is compromised in mammalian cells, nearly identical changes in mitochondrial structure have been observed. Thus, these findings indicate that steady state mitochondrial structure in cells is a characteristic and specific indicator of fusion activity. Mounting evidence has pointed to a connection between mitochondrial dynamics and apoptosis in mammalian cells. These studies indicate that in mammalian cells mitochondrial dynamics are more integrated into cellular processes than in yeast cells and have evolved not only to distribute the organelle but also to aid in the regulation of cellular homeostasis. Mitochondrial fusion proteins attenuate apoptosis by inhibiting the release of cytochrome c from mitochondria, in part by controlling cristae structures. Thus, small molecules that inhibit mitochondrial […] may promote apoptosis and potentially act as novel chemotherapeutics and stimulation of apoptosis has become an attractive target of anti-cancer therapies. To identify inhibitors of mitochondrial division, we exploit the growth phenotypes of mitochondrial fusion-defective mutants. The temperature sensitive fusion alleles, such as fzo1-1 and mgm1-5, cause mitochondrial membranes to fragment in cells under non-permissive conditions and cells lose mtDNA, and are unable to grow in the presence of non-fermentable carbon source glycerol. Inhibiting mitochondrial division rescues growth. We have developed and optimized a luminescence cell viability assay in 1536 well format for the identification of inhibitors in the yeast mitochondrial fusion-defective assay.
# The yeast glycerol stocks where kindly supplied by the laboratory of Dr. Jodi Nunnari, University of California, Davis. All yeast glycerol stock solutions were stored in single use aliquots at -80C. The CellTiterGlo luminescence reagent, containing luciferase and luciferin, were purchased from Promega, and the reagents were stored according to manufacturer's instructions. The Buffer components for the YPEG yeast growth medium were purchased from Sigma-Aldrich (St. Louis, MO). YPEG growth medium: 1% (w/v) yeast extract, 2% (w/v) Bacto-peptone, 3% Ethanol, 3% glycerol, 0.4mM Tryptophan, 0.36mM Adenine. qHTS Assay Protocol: 1.#Dispense 2.5 ul yeast growth medium per 1536 well plate. 2.#Transfer 23 nl per well of compound to plate. 3.#Dispense 2.5 ul yeast solution at appropriate seeding density per well. 4.#Incubate for 48 hours at 37C. 5.#Dispense 5 ul of CellTiterGlow solution per well. 6.#Incubate at ambient for 10 minutes. 7.#Read using bio-luminescence protocol on Viewlux.
# Potency is read from the fitted curve at half-maximal effect.
Structure (SMILES),Potency,growth rescue (activation)
c1ccc2c(c1)[I+]c1ccccc1-2,0.291 µM (active),–
Clc1ccc2nc3c(c(-c4ccccc4)c2c1)CNCC3,–,-2.55%
C=CCN1CCC23c4c5ccc(O)c4O[C@H]2C(=O)CC[C@@]3(O)C1C5 (stereo not given in full),–,-26.3%
C=CCN1C(=O)C2(C(C(=O)OCC)=C(N)Oc3c2c(=O)oc2ccccc32)c2ccccc21 (stereo not given),–,16.6%
Cc1nn(Cc2ccccc2Cl)c(Cl)c1C(=O)OC(C(=O)NC(N)=O)C(C)C (stereo not given),–,0.455%
N[C@@H](Cc1c[nH]c2ccccc12)c1nnc(SCc2c(F)cccc2Cl)o1,–,-0.901%
O=C1NC(=O)C(CCc2ccccn2)(Cc2cccc(Cl)c2Cl)C(=O)N1c1ccc(Br)cc1 (stereo not given),11.2 µM (active),–
CC1=CC(=Cc2sc3ccccc3[n+]2C)C=C(C)O1,–,0.11%
O=C(COc1ccc2ccccc2c1)N1CCN(Cc2ccncc2)CC1,–,-0.612%
CC(=O)NBr,–,1.86%
